# Reference: PubChem BioAssay (NCATS)
# Inconclusive results are not listed. The list shows a part of the results. Where a call stands in place of a potency, no number is given. Calls of active or inactive are those of the source. Unless noted, calls come from the whole dose curve; as a rule, active = well fitted curve in the direction sought with a large enough effect; inconclusive = small, poorly fitted or top-dose-only effect, or another doubt; inactive = no such curve, though single readings can be large; an effect the other way counts as inactive or inconclusive.
# Legend:
# [1] = biological target: Peroxisome proliferator-activated receptor delta (Homo sapiens) (UniProt Q03181); assay: qHTS assay for small molecule agonists of peroxisome proliferator-activated receptor delta signaling (AID 588534; calls by dose curve)
# Peroxisome proliferator-activated receptor delta (Homo sapiens), sequence (Q03181 whole entry, looked up): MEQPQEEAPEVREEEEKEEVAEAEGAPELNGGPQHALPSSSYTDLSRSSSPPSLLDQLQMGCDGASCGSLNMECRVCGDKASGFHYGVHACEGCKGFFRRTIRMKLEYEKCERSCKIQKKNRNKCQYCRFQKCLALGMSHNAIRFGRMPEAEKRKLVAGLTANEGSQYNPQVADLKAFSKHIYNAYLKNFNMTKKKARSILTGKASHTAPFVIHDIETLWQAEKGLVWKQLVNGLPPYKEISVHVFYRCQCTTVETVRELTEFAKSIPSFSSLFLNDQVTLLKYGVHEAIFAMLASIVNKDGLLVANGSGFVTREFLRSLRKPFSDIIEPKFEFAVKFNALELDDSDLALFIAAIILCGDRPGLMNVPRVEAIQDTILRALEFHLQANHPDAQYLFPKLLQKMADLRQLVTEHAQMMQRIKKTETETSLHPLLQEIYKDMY
# Method in brief: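 Agonist-mode qHTS; reporter cells, 5 hrs 37 C pre-incubation; compound titration, 18 hrs 37 C; CCF4 dye, 2 hrs RT; fluorescence read. EC50/efficacy via Hill fit.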
# [2] = biological target: Nuclear receptor ROR-gamma (Homo sapiens) (UniProt P51449); assay: qHTS assay for small molecule antagonists of the retinoid-related orphan receptor gamma (ROR-gamma) signaling pathway (AID 651802);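 note: CHO cells with doxycycline-induced ROR-gamma expression; series mostly up to about 92 µM; nearly all actives have a fitted effect of over 60% in size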
# Nuclear receptor ROR-gamma (Homo sapiens), sequence (P51449 whole entry, looked up): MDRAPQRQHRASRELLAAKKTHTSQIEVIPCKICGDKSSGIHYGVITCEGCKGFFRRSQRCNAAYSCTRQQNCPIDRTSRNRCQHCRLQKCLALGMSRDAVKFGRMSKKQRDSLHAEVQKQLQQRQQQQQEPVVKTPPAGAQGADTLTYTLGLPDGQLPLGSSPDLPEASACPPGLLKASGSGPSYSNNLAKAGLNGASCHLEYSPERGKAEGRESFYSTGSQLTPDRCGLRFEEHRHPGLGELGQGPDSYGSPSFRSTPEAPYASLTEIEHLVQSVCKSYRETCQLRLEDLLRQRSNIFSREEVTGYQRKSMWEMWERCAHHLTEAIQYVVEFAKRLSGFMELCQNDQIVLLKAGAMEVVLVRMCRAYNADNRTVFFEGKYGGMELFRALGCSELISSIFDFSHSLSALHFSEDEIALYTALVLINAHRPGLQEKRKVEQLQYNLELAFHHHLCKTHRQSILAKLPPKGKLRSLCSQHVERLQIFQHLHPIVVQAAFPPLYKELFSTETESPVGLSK
# Method in brief: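 Steps: cells dispensed; compound or DMSO transferred by pin tool; doxycycline added to induce the ROR response element-driven luciferase; plates held 16hr at 37C; ONE-Glo added and luminescence measured.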
# [3] = MultiTox-Fluor Cytotoxicity Assay - LYMP1-002 - Dead Cells (AID 960); note: potency is the fitted concentration of half-maximal effect; nearly all actives have a fitted effect of over 60% in size
# Method in brief: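 Cells were plated, rested 5 hr, then treated with compound dilution series for 16 hr at 37 C. After adding substrate reagent and 60 min at room temperature, dead-cell protease fluorescence gave concentration-response curves fitted by the Hill equation.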
# [4] = qHTS for Inhibitors of the vitamin D receptor (VDR): Hit Validation using a Texas Red Assay (AID 602201); note: potency is the fitted concentration of half-maximal effect
# Method in brief: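 Fluorescence polarization (Ex 595/Em 615 nm) of Texas Red (7 nM) with 1.5 uM VDR-LBD and LG19078 (final concentrations). Compounds were incubated for 2 hours at room temperature.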
# [5] = biological target: Cytochrome P450 3A4 (Homo sapiens) (UniProt P08684); assay: qHTS Assay for Activators of Cytochrome P450 3A4 (AID 885); note: nearly all actives have a fitted effect of over 65% in size
# Cytochrome P450 3A4 (Homo sapiens), sequence (P08684 whole entry, looked up): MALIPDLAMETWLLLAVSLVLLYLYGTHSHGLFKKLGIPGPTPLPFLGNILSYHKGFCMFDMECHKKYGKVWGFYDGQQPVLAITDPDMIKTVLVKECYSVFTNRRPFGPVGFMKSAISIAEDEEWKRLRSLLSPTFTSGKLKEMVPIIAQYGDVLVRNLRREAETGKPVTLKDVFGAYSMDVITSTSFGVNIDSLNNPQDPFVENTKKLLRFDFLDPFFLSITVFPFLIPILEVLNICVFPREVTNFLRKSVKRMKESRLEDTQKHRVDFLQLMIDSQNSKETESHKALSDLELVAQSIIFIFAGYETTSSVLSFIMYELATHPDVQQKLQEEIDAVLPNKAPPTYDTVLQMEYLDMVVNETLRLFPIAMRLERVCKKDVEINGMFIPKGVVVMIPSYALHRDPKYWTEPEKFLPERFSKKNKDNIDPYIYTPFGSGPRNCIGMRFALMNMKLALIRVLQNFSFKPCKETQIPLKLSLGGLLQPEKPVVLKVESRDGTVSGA
# Method in brief: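 Human CYP3A4 dealkylates Luciferin-PPXE to luciferin, which luciferase detection converts to light. Substrate was at its KM (25uM), buffer 200mM KPO4, reaction 60 min at RT.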
# [6] = biological target: Peroxisome proliferator-activated receptor gamma (Homo sapiens) (UniProt P37231); assay: qHTS assay for small molecule antagonists of peroxisome proliferator-activated receptor gamma signaling (AID 588537; active = well fitted inhibition curve with a large enough effect in the signal ratio, with a control signal flat, not every such curve was filed as active; the % refers to the signal ratio; note: potency is the fitted concentration of half-maximal effect)
# Peroxisome proliferator-activated receptor gamma (Homo sapiens), sequence (P37231 whole entry, looked up): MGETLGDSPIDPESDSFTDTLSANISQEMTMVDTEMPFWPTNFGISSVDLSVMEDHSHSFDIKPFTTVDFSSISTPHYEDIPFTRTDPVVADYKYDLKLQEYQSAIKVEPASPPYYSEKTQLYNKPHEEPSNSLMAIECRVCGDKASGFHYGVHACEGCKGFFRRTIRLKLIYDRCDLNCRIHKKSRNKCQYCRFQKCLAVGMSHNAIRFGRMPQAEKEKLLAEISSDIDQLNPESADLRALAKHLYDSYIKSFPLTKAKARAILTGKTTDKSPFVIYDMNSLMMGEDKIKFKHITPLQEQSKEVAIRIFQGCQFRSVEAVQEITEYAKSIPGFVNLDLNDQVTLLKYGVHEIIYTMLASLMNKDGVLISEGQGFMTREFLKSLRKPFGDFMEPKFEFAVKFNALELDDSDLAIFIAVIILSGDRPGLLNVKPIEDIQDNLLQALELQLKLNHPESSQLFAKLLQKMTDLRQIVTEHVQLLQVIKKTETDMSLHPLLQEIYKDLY
# Method in brief: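 Compounds are tested as concentration series for inhibition of rosiglitazone-driven (50 nM) reporter expression in GeneBLAzer PPAR-gamma-UAS-bla HEK293 cells. After 16 h at 37 C, CCF4 substrate is added for 2 h at room temperature and blue/green fluorescence is measured.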
# [7] = biological target: Thyroid hormone receptor beta (Homo sapiens) (UniProt P10828); assay: qHTS assay for small molecule agonists of thyroid hormone receptor beta signaling (AID 588545; calls by dose curve)
# Thyroid hormone receptor beta (Homo sapiens), sequence (P10828 whole entry, looked up): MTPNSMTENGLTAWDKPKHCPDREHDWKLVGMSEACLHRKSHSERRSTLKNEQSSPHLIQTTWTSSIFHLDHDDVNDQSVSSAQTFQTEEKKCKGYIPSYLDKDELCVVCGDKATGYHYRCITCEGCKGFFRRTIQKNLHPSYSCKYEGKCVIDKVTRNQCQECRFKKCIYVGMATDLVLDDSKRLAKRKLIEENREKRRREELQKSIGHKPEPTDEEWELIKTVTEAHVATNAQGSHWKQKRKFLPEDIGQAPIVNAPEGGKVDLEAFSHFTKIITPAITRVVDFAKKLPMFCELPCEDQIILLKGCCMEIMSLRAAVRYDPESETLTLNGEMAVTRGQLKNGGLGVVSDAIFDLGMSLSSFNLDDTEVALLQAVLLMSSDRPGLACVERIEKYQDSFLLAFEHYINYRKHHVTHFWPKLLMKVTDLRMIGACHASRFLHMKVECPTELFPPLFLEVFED
# Method in brief: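 Cells (2500/well) were seeded, incubated 4 hrs at 37 C, dosed with a compound series, incubated 18 hrs, loaded with CCF4 dye for 2 hrs at RT, then read for fluorescence. Data were scaled between DMSO (0%) and 10 nM T3 (100%).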
# [8] = qHTS assay for small molecule antagonists of retinoid X receptor alpha signaling (AID 588546; active = well fitted inhibition curve with a large enough effect in the signal ratio, with a control signal flat, not every such curve was filed as active; the % refers to the signal ratio; note: potency is the fitted concentration of half-maximal effect;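 for max response: cells stimulated with 9-cis-retinoic acid as agonist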); conditions: HEK293T RXRa-UAS-bla, beta-lactamase ratio, antagonist mode; measured here: W530 green channel, cytotoxicity proxy
# Method in brief: (§1)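 Beta-lactamase reporter inhibition, read as CCF4 fluorescence ratio (ex 405, em 460/530 nm) after 2 h at RT. HEK293T UAS-bla cells, 2500/well, were stimulated with 9-cis-RA at 500 or 100 nM final alongside test compound for 18 h at 37 C.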
# [9] = biological target: Retinoic acid receptor RXR-alpha (Homo sapiens) (UniProt P19793); assay: as above; conditions: HEK293T RXRa-UAS-bla, beta-lactamase ratio, antagonist mode
# Retinoic acid receptor RXR-alpha (Homo sapiens), sequence (P19793 whole entry, looked up): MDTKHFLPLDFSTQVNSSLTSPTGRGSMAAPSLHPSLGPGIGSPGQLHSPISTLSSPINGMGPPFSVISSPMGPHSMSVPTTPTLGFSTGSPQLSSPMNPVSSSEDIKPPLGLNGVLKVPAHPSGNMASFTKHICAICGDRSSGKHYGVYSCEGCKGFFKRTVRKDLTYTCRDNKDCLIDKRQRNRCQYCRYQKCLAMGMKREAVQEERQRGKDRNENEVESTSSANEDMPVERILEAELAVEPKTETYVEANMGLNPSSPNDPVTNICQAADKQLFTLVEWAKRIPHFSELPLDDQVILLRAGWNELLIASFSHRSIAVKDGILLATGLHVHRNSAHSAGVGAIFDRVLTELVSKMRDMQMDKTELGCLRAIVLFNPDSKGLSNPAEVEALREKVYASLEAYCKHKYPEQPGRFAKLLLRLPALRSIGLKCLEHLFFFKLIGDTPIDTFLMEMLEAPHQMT
# Method in brief: as §1
# [10] = qHTS assay for environmental chemicals that activate the Aryl hydrocarbon Receptor (AhR) signaling pathway (AID 651777); conditions: 1A2-DRE human hepatoma cells, luciferase, 24 h; activation: stronger effect = higher value; note: nearly all actives have a fitted effect of over 15% in size
# Method in brief: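 Stable CYP1A2 promoter/DRE-luciferase human hepatoma line treated 24 hr; One-Glo luminescence, 30 min RT.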
# [11] = biological target: Peroxisome proliferator-activated receptor alpha (Homo sapiens) (UniProt Q07869); assay: qHTS assay for small molecule agonists of the peroxisome proliferator-activated receptor alpha (PPARalpha) signaling pathway (AID 651778); conditions: PathHunter PPARalpha complementation, chemiluminescence, 6 h; max response: stronger effect = higher value
# Peroxisome proliferator-activated receptor alpha (Homo sapiens), sequence (Q07869 whole entry, looked up): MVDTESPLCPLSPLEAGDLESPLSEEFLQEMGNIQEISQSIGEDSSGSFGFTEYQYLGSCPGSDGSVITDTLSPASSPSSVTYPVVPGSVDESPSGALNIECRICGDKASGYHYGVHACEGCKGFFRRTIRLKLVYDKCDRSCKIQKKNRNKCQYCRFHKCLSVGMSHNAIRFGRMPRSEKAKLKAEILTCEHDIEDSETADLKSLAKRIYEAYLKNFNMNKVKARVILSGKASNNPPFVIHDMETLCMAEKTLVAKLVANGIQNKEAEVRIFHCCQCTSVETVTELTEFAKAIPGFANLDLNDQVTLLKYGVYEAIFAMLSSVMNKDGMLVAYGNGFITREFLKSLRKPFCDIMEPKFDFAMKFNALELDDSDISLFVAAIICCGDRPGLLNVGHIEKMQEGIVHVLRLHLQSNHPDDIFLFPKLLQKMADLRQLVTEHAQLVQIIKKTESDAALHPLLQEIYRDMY
# Method in brief: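 Cells plated at 2,000/well and held overnight at 37 C, 5% CO2, then compound added by pin tool for 6 hr; after PathHunter detection reagent and 60 min at room temperature, chemiluminescence from enzyme complementation was read.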
# [12] = qHTS assay for small molecule agonists of the antioxidant response element (ARE) signaling pathway measured by Nrf2-dependant transcriptional activity (AID 720636; active = well fitted curve in the direction sought with a large enough effect in the repeat runs; an effect the other way counts as inactive or inconclusive;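 note: HepG2 cells with an ARE-driven luciferase reporter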)
# Method in brief: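 Reporter gene assay, HepG2 ARE-luc: 16 hr compound, 37 C, 5% CO2; read-out luciferase luminescence.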
# [13] = qHTS assay for cell viability of HEK293 cells (AID 743288); conditions: ATP luminescence (CellTiter-Glo), 18 h; max response: stronger effect = lower value; note: nearly all actives have a fitted effect of over 50% in size; note: potency is the fitted concentration of half-maximal effect
# Method in brief: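 Quantitative high-throughput screen: compounds were pinned onto parental HEK293 cells (2,000 per well) after a minimum 5 h settling at 37 C, incubated 18 h at 37 C, and intracellular ATP measured by luciferase luminescence.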
# [14] = qHTS assay for cell viability of the p53RE-bla HCT-116 cell line (AID 743292); note: nearly all actives have a fitted effect of over 55% in size; note: potency is the fitted concentration of half-maximal effect
# Method in brief: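 Readout: CellTiter-Glo luminescence after 30 min RT. Treatment: compounds in DMSO, 16 h, 37 C. Cells: CellSensor p53RE-bla HCT-116, 4,000/well, preincubated 5 h.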
# [15] = qHTS assay for small molecule activators of the human pregnane X receptor (PXR) signaling pathway (AID 720659; call rule not given here)
# [16] = biological target: Cytochrome P450 3A4 (Homo sapiens) (UniProt P08684); assay: qHTS Assay for Inhibitors and Substrates of Cytochrome P450 3A4 (AID 884); note: potency is the fitted concentration of half-maximal effect; nearly all actives have a fitted effect of over 50% in size
# Method in brief: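 Luminescent readout of luciferin produced by CYP3A4 (20 nM) dealkylation of Luciferin-PPXE, 25 uM (its KM). NADPH-driven reaction ran 60 min at RT after 10 min compound preincubation; data scaled to 57 uM ketoconazole as 100% inhibition.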
# [17] = biological target: Peroxisome proliferator-activated receptor gamma (Homo sapiens) (UniProt P37231); assay: qHTS assay for small molecule agonists of peroxisome proliferator-activated receptor gamma signaling (AID 588536; active = well fitted curve in the direction sought with a large enough effect in the signal ratio, with a control signal flat, not every such curve was filed as active; the % refers to the signal ratio)
# Method in brief: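 Cells were plated and held 6–6.5 h at 37 C, then compounds were added as a titration series. After a further 16 h, CCF4 dye was loaded for 2 h at room temperature and emission at 460/530 nm recorded.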
# [18] = biological target: Vitamin D3 receptor (Homo sapiens) (UniProt P11473); assay: qHTS assay for small molecule antagonists of vitamin D receptor signaling (AID 588541; calls by dose curve;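 note: receptor activated by calcitriol during compound treatment; series mostly up to about 77 µM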)
# Vitamin D3 receptor (Homo sapiens), sequence (P11473 whole entry, looked up, the tested form may be a part): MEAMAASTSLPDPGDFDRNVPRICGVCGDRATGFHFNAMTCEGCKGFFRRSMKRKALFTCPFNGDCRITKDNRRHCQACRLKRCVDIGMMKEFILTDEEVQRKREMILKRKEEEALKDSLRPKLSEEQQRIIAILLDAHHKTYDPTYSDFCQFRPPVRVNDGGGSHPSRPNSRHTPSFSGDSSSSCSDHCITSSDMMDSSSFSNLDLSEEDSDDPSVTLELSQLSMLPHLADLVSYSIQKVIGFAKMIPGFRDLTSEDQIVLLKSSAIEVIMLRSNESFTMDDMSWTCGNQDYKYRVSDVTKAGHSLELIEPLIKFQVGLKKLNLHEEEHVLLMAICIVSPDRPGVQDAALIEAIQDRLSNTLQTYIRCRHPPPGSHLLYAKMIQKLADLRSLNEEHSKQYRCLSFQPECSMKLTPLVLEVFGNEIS
# Method in brief: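 VDR-UAS-bla HEK293T cells (2000/well, 2% charcoal-stripped FBS) were treated with titrated compounds plus 1-alpha,25-dihydroxyvitamin D3 (50 nM or 3 nM final) for 16 h at 37 C. CCF4 beta-lactamase fluorescence was read; Hill fits gave IC50.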
# [19] = biological target: Vitamin D3 receptor (Homo sapiens) (UniProt P11473); assay: qHTS assay for small molecule agonists of vitamin D receptor signaling (AID 588543; calls by dose curve)
# Method in brief: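 qHTS in agonist mode: compound titrations stimulate a VDR-driven β-lactamase reporter in HEK293T cells over 16 h at 37 °C. Response normalized to 50 nM 1α,25-dihydroxyvitamin D3 = 100%, DMSO = 0%; Hill fitting gives EC50 and maximal response.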
# [20] = qHTS assay for small molecule agonists of retinoid X receptor alpha signaling (AID 588544; calls by dose curve); conditions: HEK293T RXRa-UAS-bla, beta-lactamase reporter, 18 h; 530 nm emission
# [21] = biological target: Retinoic acid receptor RXR-alpha (Homo sapiens) (UniProt P19793); assay: as above
# [22] = biological target: Thyroid hormone receptor beta (Homo sapiens) (UniProt P10828); assay: qHTS assay for small molecule antagonists of thyroid hormone receptor beta signaling (AID 588547; active = well fitted inhibition curve with a large enough effect in the signal ratio, with a control signal flat, not every such curve was filed as active; the % refers to the signal ratio;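 note: cells stimulated with 0.4 nM T3 agonist during compound exposure; series mostly up to about 77 µM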); conditions: TR-UAS-bla HEK293, beta-lactamase ratio, antagonist mode, 18 h
# Method in brief: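 TR-UAS-bla GripTite HEK293 cells in 2% charcoal/dextran FBS medium were preincubated 4 h at 37 C, given compound (0.59 nM to 92 uM) plus 0.4 nM T3 (final) for 18 h, then CCF4 for 2 h at RT; Hill fit gave IC50.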
# [23] = qHTS assay for small molecule agonists of the antioxidant response element (ARE) signaling pathway measured by Nrf2-dependant transcriptional activity - cell viability counter screen (AID 720653; active = well fitted curve in the direction sought with a large enough effect in the repeat runs; an effect the other way counts as inactive or inconclusive); conditions: ARE-bla HepG2 viability, CellTiter-Glo ATP luminescence, 16 h; max response: stronger effect = lower value
# Method in brief: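 ARE-bla HepG2 cells (2,000/well) rested 5 hrs at 37C/5% CO2, then exposed to compounds in DMSO for 16 hrs. Viability was read in the same wells as intracellular ATP by luminescence, 30 min at room temperature after reagent addition.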
# [24] = biological target: Nuclear receptor subfamily 1 group I member 2 (Rattus norvegicus) (UniProt Q9R1A7); assay: qHTS assay for small molecule activators of the rat pregnane X receptor (rPXR) signaling pathway (AID 651751; call rule not given here); conditions: rPXR reporter cells, luciferase (One-Glo), 24 h
# Nuclear receptor subfamily 1 group I member 2 (Rattus norvegicus), sequence (Q9R1A7 whole entry, looked up): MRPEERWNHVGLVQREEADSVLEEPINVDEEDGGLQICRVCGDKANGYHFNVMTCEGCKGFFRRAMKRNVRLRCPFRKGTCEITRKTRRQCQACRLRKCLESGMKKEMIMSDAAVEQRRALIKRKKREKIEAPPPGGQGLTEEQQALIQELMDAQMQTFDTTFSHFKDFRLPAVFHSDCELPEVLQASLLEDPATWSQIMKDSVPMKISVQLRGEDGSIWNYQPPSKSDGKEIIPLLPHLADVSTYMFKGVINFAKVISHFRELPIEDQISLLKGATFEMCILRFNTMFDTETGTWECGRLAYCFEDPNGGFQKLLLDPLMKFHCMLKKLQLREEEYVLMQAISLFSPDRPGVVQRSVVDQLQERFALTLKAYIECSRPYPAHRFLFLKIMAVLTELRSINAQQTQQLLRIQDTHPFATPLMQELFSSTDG
# [25] = biological target: Vitamin D3 receptor (Homo sapiens) (UniProt P11473); assay: qHTS for Inhibitors of the vitamin D receptor (VDR): Hit Validation in Primary Screen (AID 602199); conditions: VDR-coactivator inhibition assay, qHTS confirmation; note: potency is the fitted concentration of half-maximal effect
# Method in brief: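 Fluorescence polarization assay of VDR binding to Alexa 647-labelled SRC2-3 coactivator peptide: 800nM VDR with 5uM LG19078 agonist, compounds, 2 h at room temperature, read Ex 620 nm/Em 688 nm.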
# [26] = biological target: Vitamin D3 receptor (Homo sapiens) (UniProt P11473); assay: qHTS for Inhibitors of the vitamin D receptor (VDR): Hit Validation using a Beta-Lactamase Assay (AID 602202)
# Method in brief: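 Stably transfected HEK293 cells express a VDR–GAL4 DNA-binding-domain fusion driving a UAS beta-lactamase reporter, stimulated by agonist LG190178. Compounds were added 4 h after plating and incubated 18 h. A FRET beta-lactam substrate was then added for 2 h and cleaved substrate emission read at 447 nm.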
# [27] = qHTS for Inhibitors of the vitamin D receptor (VDR): Hit Validation using a Cytotoxicity Assay (AID 602204); note: nearly all actives have a fitted effect of over 75% in size
# Method in brief: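 ATP luminescence, 30 min post-reagent. Exposure: 18 h. Seeding: 20,000 cells/well, 4 h prior to compound. Controls: cycloheximide, DMSO.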
compound,measurement,setting,value
Cc1cccc(C)c1,outcome,[1],inactive
same,Potency,[2],inactive
COc1ccc(N=[N+]([O-])c2ccc(OC)cc2)cc1,Potency,[3],25.1 µM (active)
same,outcome,[1],inactive
Cc1ccccc1N1C(=O)NC(=O)/C(=C\c2cnn(-c3ccccc3)c2)C1=O,Potency,[4],inactive
c1ccc2c(c1)ccc1ncccc12,Potency,[5],inactive
same,outcome,[1],inactive
same,Potency,[2],inactive
Cc1ccc(N)c([N+](=O)[O-])c1,outcome,[1],inactive
same,Potency,[2],inactive
CCOCn1c(-c2ccc(Cl)cc2)c(C#N)c(Br)c1C(F)(F)F,Potency,[6],39.8 µM (active)
same,Potency,[7],inactive
same,max response,[8],0.12%
same,Potency,[9],2.24 µM (active)
same,activation,[10],-4.34% (inactive)
same,max response,[11],14.2% (inactive)
same,Potency,[12],inactive
same,Potency,[13],7.94 µM (active)
same,Potency,[14],6.31 µM (active)
same,outcome,[15],inactive
C=CCn1c(=O)n(CC=C)c(=O)n(CC=C)c1=O,Potency,[16],10 µM (active)
same,Potency,[5],inactive
same,outcome,[1],inactive
CN/C(=N\[N+](=O)[O-])NCc1cnc(Cl)s1,Potency,[17],inactive
same,Potency,[6],inactive
same,Potency,[18],inactive
same,outcome,[19],inactive
same,max response,[20],-16.2%
same,Potency,[21],inactive
same,Potency,[7],inactive
same,max response,[8],-9.8%
same,max response,[9],-1.36% (inactive)
same,activity change % (negative = inhibition),[22],-15.1% (inactive)
same,activation,[10],1.58% (inactive)
same,max response,[11],-0.992% (inactive)
same,Potency,[12],inactive
same,max response,[23],0.65% (inactive)
same,max response,[13],-4.28% (inactive)
same,Potency,[14],inactive
same,max response,[24],6.52% (inactive)
same,outcome,[15],inactive
Cc1ccnc(-n2c(C)cc(/C=C3\C(=O)NC(=S)N(C)C3=O)c2C)c1,Potency,[25],29.9 µM (active)
same,outcome,[26],inactive
same,outcome,[27],inactive
O=C1OC(=O)c2c(Br)c(Br)c(Br)c(Br)c21,outcome,[1],inactive
same,Potency,[2],inactive
CN1CCC(O)(c2cccs2)C(C(=O)c2cccs2)C1 (stereo not drawn),Potency,[4],28.2 µM (active)
CNC[C@H](O)c1ccc(OC(=O)C(C)(C)C)c(OC(=O)C(C)(C)C)c1,Potency,[5],inactive
